Measurements reported in PubChem BioAssay (NCATS).
Where “and” joins values, the source holds several entries; their conditions need not be identical. Equal values may be shown once. Records with an inconclusive call do not appear. Calls of active or inactive are those of the source. The call rests on the fitted dose curve; in most records, active means well fitted curve in the direction sought with a large enough effect; inconclusive means small, poorly fitted or top-dose-only effect, or another doubt; inactive means no such curve, though single readings can be large; an effect the other way counts as inactive or inconclusive. Where a SMILES comes first, the peptide text is derived from it. Bridges are numbered along the chain shown (N, C = ends). [ ]: non-standard residue; d: D form. The star is where a group is joined. X2 = CC[C@H](C)CCCCC(=O)*; Dab = NCC[C@H](N)C(=O)O

Legend:
[1] = qHTS Assay for Identifying Gametocytocidal Compounds (AID 743244);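 further: actives lower the fluorescent signal which means gametocytes are killed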; details: P. falciparum 3D7 stage III-V gametocytes, alamarBlue, 72 h; max response: active compounds read low
Method in brief: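 In this qHTS viability screen, late-stage 3D7 gametocytes are incubated with compound for 72 h, then with alamarBlue for 24 h; reduced resorufin fluorescence marks killing.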

[2] = qHTS assay to identify small molecule inhibitors of chordoma cells - UCH-1 (AID 1259355); details: UCH-1 chordoma viability, CellTiter-Glo, 48 h, combination, with auranofin plus four topoisomerase inhibitors; series mostly up to 46.1 µM; further: nearly all actives have a fitted effect of over 55% in size
Method in brief: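 Luminescent ATP read-out (CellTiter-Glo, 30min at room temperature) measured viability of UCH-1 cells exposed for 48hr to test drugs at 15 concentrations, co-dosed with a five-agent combination of auranofin, camptothecin, doxorubicin, rubitecan and topotecan.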

[3] = qHTS assay to identify small molecule inhibitors of chordoma cells - UCH-2 (AID 1259356); details: UCH-2 chordoma viability, CellTiter-Glo ATP luminescence, 48 h; series mostly up to 46.1 µM
[4] = P-glycoprotein substrates identified in KB-8-5-11 adenocarcinoma cell line, qHTS therapeutic library screen (AID 1346987); details: KB-8-5-11 (P-gp overexpressing) viability, CellTiter-Glo, 72 h; series mostly up to 44.5 µM; further: nearly all actives have a fitted effect of over 65% in size
Method in brief: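 Steps: plate 500 KB-8-5-11 cells/well in DMEM + 10% FCS (colchicine removed); pin compounds in dose-response; incubate 72 h, 37 degree C, 5% CO2; add CellTiter-Glo, 5 min; read luminescence.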
On the % scale 0 is the no-effect control and ±100 the full control effect.

O=C(O)c1cc(O)c2c(c1)[C@H]([C@H]1c3cc(C(=O)O)cc(O)c3C(=O)c3c(O[C@@H]4O[C@H](CO)[C@@H](O)[C@H](O)[C@H]4O)cccc31)c1cccc(O[C@@H]3O[C@H](CO)[C@@H](O)[C@H](O)[C@H]3O)c1C2=O
inactive: max response [1] -8.85% | Potency [2] | Potency [3] | Potency [4]

CC[C@H](C)CCCCC(=O)N[C@@H](CCN)C(=O)N[C@H](C(=O)N[C@@H](CCN)C(=O)N[C@H]1CCNC(=O)[C@@H]([C@H](C)O)NC(=O)[C@H](CCN)NC(=O)[C@H](CCN)NC(=O)[C@H](CC(C)C)NC(=O)[C@@H](CC(C)C)NC(=O)[C@H](CCN)NC1=O)[C@@H](C)O (X2-[Dab]T[Dab][Dab][Dab][dL]L[Dab][Dab][dT]; lactam 4-C)
inactive: max response [1] -2.93% | Potency [2] | Potency [3] | Potency [4]

c1ccc(-n2cnnn2)cc1
inactive: max response [1] 0.811% | Potency [2] | Potency [3] | Potency [4]

FC(F)OC(Cl)C(F)(F)F (stereo not drawn)
inactive: max response [1] -3.13% | Potency [2] | Potency [3] | Potency [4]

Cc1c(Cl)cccc1Nc1ncccc1C(=O)O
inactive: max response [1] -5.77% | Potency [2] | Potency [3] | Potency [4]

C[C@H](NCCc1ccc(O)cc1)[C@H](O)c1ccc(O)cc1
inactive: max response [1] 10.2% | Potency [2] | Potency [3] | Potency [4]

CC(=O)[O][Al][O]C(C)=O
inactive: max response [1] -11.1% | Potency [2] | Potency [3] | Potency [4]

CC[C@H](CC[C@@H](C)[C@H]1CC[C@H]2[C@@H]3CC=C4C[C@@H](O)CC[C@]4(C)[C@H]3CC[C@]12C)C(C)C
inactive: max response [1] 14.2% | Potency [2] | Potency [3] | Potency [4]

N=C(N)n1cccn1
inactive: max response [1] 13.6% | Potency [2] | Potency [3] | Potency [4]

CO/N=C(\C(=O)N[C@@H]1C(=O)N2C(C(=O)O)=C(CSC(=O)c3ccco3)CS[C@H]12)c1csc(N)n1
inactive: max response [1] -2.3% | Potency [2] | Potency [3] | Potency [4]

O=C(Cc1cccs1)N[C@@H]1C(=O)N2C(C(=O)[O-])=C(C[n+]3ccccc3)CS[C@H]12
inactive: max response [1] 7.46% | Potency [2] | Potency [3] | Potency [4]

COC(=O)CCC[N+](C)(C)C
inactive: max response [1] -8.11% | Potency [2] | Potency [3] | Potency [4]

O=C1NCCN1c1ncc([N+](=O)[O-])s1
inactive: max response [1] -6.09% | Potency [2] | Potency [3] | Potency [4]

O=C(O)COc1ccccc1/C=N/NC(=O)c1ccncc1
inactive: max response [1] 1.32% | Potency [2] | Potency [3] | Potency [4]

CO/N=C(\C(=O)N[C@@H]1C(=O)N2C(C(=O)O)=C(CSc3nnnn3C)CS[C@H]12)c1csc(N)n1
inactive: max response [1] 2.87% | Potency [2] | Potency [3] | Potency [4]

CC(C)c1ncc([N+](=O)[O-])n1C
inactive: max response [1] 3.27% | Potency [2] | Potency [3] | Potency [4]

O=C(O)/C=C/C(=O)Nc1ccc(S(=O)(=O)Nc2nccs2)cc1
inactive: max response [1] 0.278% | Potency [2] | Potency [3] | Potency [4]

CC1CCC(NC(=O)N(CCCl)N=O)CC1 (stereo not drawn)
inactive: max response [1] 3.88% | Potency [2] | Potency [3] | Potency [4]

CCCCC(CC)CCC(CC(C)C)OS(=O)(=O)O (stereo not drawn)
inactive: max response [1] 17.4% and 3.69% | Potency [2] | Potency [3] | Potency [4]

CCN(CC)C(=O)c1cccnc1
inactive: max response [1] -8.37% | Potency [2] | Potency [3] | Potency [4]

CO[C@@]1(NC(=O)C2SC(=C(C(N)=O)C(=O)O)S2)C(=O)N2C(C(=O)O)=C(CSc3nnnn3C)CS[C@@H]21 (stereo partly drawn)
inactive: max response [1] 10.6% | Potency [2] | Potency [3] | Potency [4]

CC(CCc1ccc(O)cc1)NCC(O)c1ccc(O)cc1 (stereo not drawn)
inactive: max response [1] 16.5% | Potency [2] | Potency [3] | Potency [4]

O=c1[nH]c(=O)n([C@H]2C[C@H](O)[C@@H](CO)O2)cc1/C=C/Br
inactive: max response [1] 6.97% | Potency [2] | Potency [3] | Potency [4]

Oc1ccc(Cl)c2c1CCC2
inactive: max response [1] -5.98% | Potency [2] | Potency [3] | Potency [4]

Cc1ncc(C[n+]2csc(CCO)c2C)c(N)n1
inactive: max response [1] 2.57% | Potency [2] | Potency [3] | Potency [4]

Cc1cccc(C)c1NC(=O)C1CCCCN1C (stereo not drawn)
inactive: max response [1] -1.88% | Potency [2] | Potency [3] | Potency [4]

CC(C)[C@H](N)C(=O)OCC(CO)OCn1cnc2c(=O)[nH]c(N)nc21 (stereo partly drawn)
inactive: max response [1] -1.87% | Potency [2] | Potency [3] | Potency [4]
